# Values joined by “and” are separate entries in the source; they are usually repeats but may differ in a detail not shown here. Equal values may be shown once. Where a structure was tested more than once in an assay, its records may differ in their call. Active and inactive are the calls of the source. Entries that show only a call come without a potency. Unless noted, calls come from the whole dose curve; as a rule, active = well fitted curve in the direction sought with a large enough effect in the repeat runs; inconclusive = weak or mixed curves; inactive = no such curve, though single readings can be large; an effect the other way counts as inactive or inconclusive.
# Key:
# [1] = qHTS assay for identifying genotoxic compounds that show differential cytotoxicity against isogenic chicken DT40 cell lines with known DNA damage response pathways - wild type cell line (AID 743012); note: nearly all actives have a fitted effect of over 60% in size; note: potency is the fitted concentration of half-maximal effect
# Outline: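 First, wild type DT40 cells were plated at 300 per well and equilibrated about 0.5 h at 37 C/5% CO2. Next, compounds in DMSO were added and exposure lasted 40 h. Finally, CellTiter-Glo was added for 30 min at room temperature and luminescence recorded.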
# [2] = qHTS assay for identifying genotoxic compounds that show differential cytotoxicity against isogenic chicken DT40 cell lines with known DNA damage response pathways - Rev3 mutant cell line (AID 743014); note: nearly all actives have a fitted effect of over 55% in size; note: potency is the fitted concentration of half-maximal effect
# [3] = qHTS assay for identifying genotoxic compounds that show differential cytotoxicity against isogenic chicken DT40 cell lines with known DNA damage response pathways - Rad54/Ku70 mutant cell line (AID 743015); note: nearly all actives have a fitted effect of over 60% in size; note: potency is the fitted concentration of half-maximal effect
# [4] = qHTS assay to identify small molecule antagonists of the androgen receptor (AR) signaling pathway - cell viability counter screen (AID 743033; note: nearly all actives have a fitted effect of over 45% in size; note: potency is the fitted concentration of half-maximal effect)
# [5] = qHTS assay to identify small molecule antagonists of the androgen receptor (AR) signaling pathway using the MDA cell line - cell viability counter screen (AID 743041; note: nearly all actives have a fitted effect of over 45% in size; note: potency is the fitted concentration of half-maximal effect)
# Outline: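 R1881-driven MDA-kb2 AR-luc cells, 3,000/well, were dosed with library compounds for 16 h; cell health came from CellTiter-Fluor fluorescence in the reporter wells.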
# [6] = qHTS assay to identify small molecule antagonists of the thyroid receptor (TR) signaling pathway - cell viability counter screen (AID 743064); note: nearly all actives have a fitted effect of over 50% in size; note: potency is the fitted concentration of half-maximal effect
# Outline: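 GH3.TRE-Luc cells, 4 h pre-plating; cpd + T3 1 nM final; 37 °C 23.5 h; CellTiter-Fluor 30 min; fluorescence read.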
# [7] = qHTS assay to identify small molecule antagonists of the thyroid receptor (TR) signaling pathway (AID 743065); note: nearly all actives have a fitted effect of over 55% in size; note: potency is the fitted concentration of half-maximal effect
# Outline: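 Antagonism measured as loss of luciferase signal in GH3 cells stably carrying a TRE-luciferase reporter, co-treated with compound and T3 (1 nM final) for 23.5 h at 37 C. Viability was read in the same well by CellTiter-Fluor.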
# [8] = target: Estrogen receptor (Homo sapiens) (UniProt P03372); assay: qHTS assay to identify small molecule agonists of the estrogen receptor alpha (ER-alpha) signaling pathway (AID 743075; calls by dose curve; note: potency is the fitted concentration of half-maximal effect)
# [9] = qHTS assay to identify small molecule antagonists of the estrogen receptor alpha (ER-alpha) signaling pathway using the BG1 cell line (AID 743080; calls by dose curve;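 note: BG1 cells stimulated with 17beta-estradiol alongside compound; nearly all actives have a fitted effect of over 25% in size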; note: potency is the fitted concentration of half-maximal effect)
# Outline: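 BG1-Luc-4E2 cells (endogenous full-length ER-alpha, stable 4×ERE-luciferase) were starved 5 days in phenol-red-free medium with 10% charcoal-stripped FBS, plated 24 h, then given compound plus 17beta-estradiol for 21.5 h at 37 C; ONE-Glo luminescence read after 30 min.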
# [10] = target: Aromatase (Homo sapiens) (UniProt P11511); assay: qHTS assay to identify aromatase inhibitors (AID 743083); note: nearly all actives have a fitted effect of over 55% in size; note: potency is the fitted concentration of half-maximal effect
# [11] = tested on: thyroid hormone receptor (rat, GH3 cells); assay: qHTS assay to identify small molecule agonists of the thyroid receptor (TR) signaling pathway (AID 743066; calls by dose curve)
# [12] = qHTS assay to identify small molecule antagonists of the estrogen receptor alpha (ER-alpha) signaling pathway - cell viability counter screen (AID 743074; calls by dose curve;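 note: HEK293 cells carrying ER-alpha-UAS-bla reporter stimulated with 17beta-estradiol; nearly all actives have a fitted effect of over 45% in size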; note: potency is the fitted concentration of half-maximal effect)
# [13] = target: Estrogen receptor (Homo sapiens) (UniProt P03372); assay: qHTS assay to identify small molecule antagonists of the estrogen receptor alpha (ER-alpha) signaling pathway (AID 743069; active = well fitted curve in the direction sought with a large enough effect in the signal ratio in the repeat runs, not every such curve was filed as active; inconclusive = weak or mixed curves, or effect the other way; inactive = no such curve, though single readings can be large or run the other way; the % refers to the signal ratio; note: potency is the fitted concentration of half-maximal effect)
# Outline: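 Compound effects are measured against 17beta-estradiol stimulation in HEK293 cells with a UAS-controlled beta-lactamase reporter for ER-alpha. Exposure lasts 18 hr at 37C; LiveBLAzer B/G FRET substrate follows for 2 hr at room temperature.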
# [14] = target: Estrogen receptor (Homo sapiens) (UniProt P03372); assay: qHTS assay to identify small molecule agonists of the estrogen receptor alpha (ER-alpha) signaling pathway using the BG1 cell line (AID 743079); details: BG1Luc4E2 cells, ERE-luciferase agonist, 22 h; activation: at 70.3 µM (top of the series); note: nearly all actives have a fitted effect of over 20% in size; note: potency is the fitted concentration of half-maximal effect
# [15] = qHTS assay to identify small molecule antagonists of the estrogen receptor alpha (ER-alpha) signaling pathway using the BG1 cell line - cell viability counter screen (AID 743081);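 note: compound given together with 17beta-estradiol as the ER stimulus; nearly all actives have a fitted effect of over 45% in size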; note: potency is the fitted concentration of half-maximal effect
# [16] = target: Androgen receptor (Homo sapiens) (UniProt P10275); assay: qHTS assay to identify small molecule antagonists of the androgen receptor (AR) signaling pathway (AID 743035; active = well fitted inhibition curve with a large enough effect in the signal ratio in the repeat runs, not every such curve was filed as active; inconclusive = weak or mixed curves, or effect the other way; inactive = no such curve, though single readings can be large or run the other way; the % refers to the signal ratio; note: potency is the fitted concentration of half-maximal effect)
# Outline: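 Beta-lactamase FRET read (2 h RT incubation with LiveBLAzer B/G) following 16 h of compound plus R1881 treatment of AR-UAS-bla HEK293 cells, which had been pre-incubated 4 h at 37C.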
# [17] = target: Androgen receptor (Homo sapiens) (UniProt P10275); assay: qHTS assay to identify small molecule agonists of the androgen receptor (AR) signaling pathway using the MDA cell line (AID 743040; note: nearly all actives have a fitted effect of over 20% in size)
# Outline: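 After a 5 h incubation at 37C and 0% CO2, MDA-kb2 reporter cells were dosed with compounds in DMSO and kept 16 h under the same conditions. Luciferase activity was then read as luminescence with ONE-Glo.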
# [18] = qHTS assay to identify small molecule antagonists of the glucocorticoid receptor (GR) signaling pathway - cell viability counter screen (AID 720693); note: nearly all actives have a fitted effect of over 55% in size
# [19] = target: Androgen receptor (Homo sapiens) (UniProt P10275); assay: qHTS assay to identify small molecule agonists of the androgen receptor (AR) signaling pathway (AID 743036; active = well fitted activation curve with a large enough effect in the signal ratio in the repeat runs, with a control signal flat, not every such curve was filed as active; inconclusive = weak or mixed curves, or effect the other way; inactive = no such curve, though single readings can be large or run the other way; the % refers to the signal ratio)
# Outline: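 AR-bla HEK293 cells, 2,000/well; 4 h preincubation 37C/5% CO2; compound (DMSO) 16 h at 37C; LiveBLAzer B/G FRET substrate 2 h RT; fluorescence intensity read-out.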
# [20] = target: Androgen receptor (Homo sapiens) (UniProt P10275); assay: qHTS assay to identify small molecule antagonists of the androgen receptor (AR) signaling pathway using the MDA cell line (AID 743042; note: nearly all actives have a fitted effect of over 55% in size)
# Outline: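 Antagonist mode: compounds plus R1881 agonist added to MDA-kb2 AR-luc cells, incubated 16 h at 37C. Luciferase reporter luminescence quantified, with multiplexed CellTiter-Fluor readout for cell viability.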
# Sequence of Aromatase (Homo sapiens) (P11511 whole entry, looked up): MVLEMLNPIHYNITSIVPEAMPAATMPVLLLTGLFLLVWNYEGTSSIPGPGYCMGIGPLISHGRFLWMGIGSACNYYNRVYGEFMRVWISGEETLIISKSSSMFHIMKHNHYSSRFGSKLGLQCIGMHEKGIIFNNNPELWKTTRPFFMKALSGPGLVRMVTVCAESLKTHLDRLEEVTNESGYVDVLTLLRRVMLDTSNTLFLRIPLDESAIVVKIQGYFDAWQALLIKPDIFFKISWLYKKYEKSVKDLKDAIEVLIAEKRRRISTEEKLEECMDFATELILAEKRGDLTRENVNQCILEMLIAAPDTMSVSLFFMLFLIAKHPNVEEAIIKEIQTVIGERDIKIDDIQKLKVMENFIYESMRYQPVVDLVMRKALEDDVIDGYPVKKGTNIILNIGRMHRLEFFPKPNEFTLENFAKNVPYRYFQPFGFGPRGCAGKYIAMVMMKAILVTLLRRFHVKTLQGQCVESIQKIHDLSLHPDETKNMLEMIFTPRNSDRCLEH
# Sequence of Androgen receptor (Homo sapiens) (P10275 whole entry, looked up): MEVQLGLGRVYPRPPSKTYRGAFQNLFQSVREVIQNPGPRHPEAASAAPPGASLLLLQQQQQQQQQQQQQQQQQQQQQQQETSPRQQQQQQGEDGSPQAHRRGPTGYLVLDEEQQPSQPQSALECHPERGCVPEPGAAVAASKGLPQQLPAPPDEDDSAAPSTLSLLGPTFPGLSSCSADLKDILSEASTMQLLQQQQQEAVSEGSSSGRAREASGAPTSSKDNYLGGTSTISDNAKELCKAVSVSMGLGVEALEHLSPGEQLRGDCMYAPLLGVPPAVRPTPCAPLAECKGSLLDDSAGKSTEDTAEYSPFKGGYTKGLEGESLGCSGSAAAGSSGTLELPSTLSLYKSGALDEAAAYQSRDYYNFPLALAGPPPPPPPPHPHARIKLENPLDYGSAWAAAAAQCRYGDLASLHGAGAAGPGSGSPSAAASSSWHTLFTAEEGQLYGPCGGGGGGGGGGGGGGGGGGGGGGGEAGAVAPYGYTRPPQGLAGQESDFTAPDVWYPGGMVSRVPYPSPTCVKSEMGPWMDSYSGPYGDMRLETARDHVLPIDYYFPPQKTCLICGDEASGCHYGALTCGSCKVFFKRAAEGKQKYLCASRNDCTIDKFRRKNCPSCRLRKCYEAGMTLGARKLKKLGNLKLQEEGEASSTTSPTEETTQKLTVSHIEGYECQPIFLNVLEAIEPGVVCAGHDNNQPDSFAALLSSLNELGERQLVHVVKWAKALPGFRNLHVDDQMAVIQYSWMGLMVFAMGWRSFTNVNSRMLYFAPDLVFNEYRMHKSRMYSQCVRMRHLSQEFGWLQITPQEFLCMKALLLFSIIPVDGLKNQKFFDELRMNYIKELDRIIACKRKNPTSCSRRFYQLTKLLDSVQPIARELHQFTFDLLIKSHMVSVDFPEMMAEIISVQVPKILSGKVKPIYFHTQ
# Sequence of Estrogen receptor (Homo sapiens) (P03372 whole entry, looked up): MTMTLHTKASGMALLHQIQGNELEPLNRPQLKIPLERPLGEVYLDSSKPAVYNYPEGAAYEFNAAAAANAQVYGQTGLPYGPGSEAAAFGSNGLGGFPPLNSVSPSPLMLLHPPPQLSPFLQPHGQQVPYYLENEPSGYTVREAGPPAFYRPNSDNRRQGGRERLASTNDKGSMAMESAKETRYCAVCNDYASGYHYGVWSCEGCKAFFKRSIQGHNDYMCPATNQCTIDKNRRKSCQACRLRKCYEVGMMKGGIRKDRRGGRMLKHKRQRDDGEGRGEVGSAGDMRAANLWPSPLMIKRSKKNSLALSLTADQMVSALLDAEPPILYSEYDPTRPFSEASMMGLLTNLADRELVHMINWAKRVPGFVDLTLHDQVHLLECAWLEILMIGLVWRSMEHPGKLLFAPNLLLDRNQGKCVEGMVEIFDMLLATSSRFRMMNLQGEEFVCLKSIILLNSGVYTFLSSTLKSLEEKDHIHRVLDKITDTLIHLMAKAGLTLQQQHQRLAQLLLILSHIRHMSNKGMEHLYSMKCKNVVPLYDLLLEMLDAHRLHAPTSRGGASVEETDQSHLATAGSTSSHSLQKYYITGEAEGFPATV
SMILES,Potency [1],Potency [2],Potency [3],Potency [4],Potency [5],Potency [6],Potency [7],Potency [8],Potency [9],Potency [10],Potency [11],Potency [12],Potency [13],Potency [14],Potency [15],Potency [16],outcome [17],Potency [18],outcome [19],Potency [20]
COC(=O)N(OC)c1ccccc1COc1ccn(-c2ccc(Cl)cc2)n1,193 nM (active),243 nM (active),217 nM (active),871 nM (active),1720 nM (active),61.1 µM (active),137 nM (active),275 nM [inconclusive] (active),0.77 µM (active),61100 nM (active),,,,,,,,,,
c1ccc2c(c1)cc1ccc3cccc4ccc2c1c34,inactive,inactive,inactive,inactive,,,inactive,,,inactive,inactive,inactive,,,,,,,,
CCN(CC)C(=O)N[C@@H]1C=C2c3cccc4[nH]cc(c34)C[C@@H]2N(C)C1,7500 nM (active),26600 nM (active),16800 nM (active),inactive,inactive,,,inactive,,,inactive,inactive,inactive,inactive,inactive,,,,,
[F][Sn]([c]1ccccc1)([c]1ccccc1)[c]1ccccc1,243 nM (active),433 nM (active),306 nM (active),1230 nM (active),3860 nM (active),0.77 µM (active),386 nM (active),2190 nM [inconclusive] (active),1.93 µM (active),,,1100 nM (active),,,7700 nM (active),,,,,
COC(=O)c1cc(Oc2ccc(Cl)cc2Cl)ccc1[N+](=O)[O-],9690 nM (active),12200 nM (active),24300 nM (active),inactive,inactive,,61100 nM (active),,,,inactive,inactive,,,inactive,,,,,
CO/N=C(/C1=NOCCO1)c1ccccc1Oc1ncnc(Oc2ccccc2Cl)c1F,30.6 nM (active),54.4 nM (active),15.3 nM (active),6910 nM (active),30600 nM (active),,863 nM (active),,8.63 µM (active),54400 nM (active),,,54900 nM [inconclusive] (active),,,,,,,
CSC(=O)c1c(C(F)F)nc(C(F)(F)F)c(C(=O)SC)c1CC(C)C,34200 nM (active),27100 nM (active),30500 nM (active),inactive,,54.2 µM (active),,inactive,inactive,68200 nM (active),,inactive,,inactive,inactive,,,,,
O=S1OCC2C(CO1)C1(Cl)C(Cl)=C(Cl)C2(Cl)C1(Cl)Cl (stereo not given),54.5 µM (active) and 24.3 µM (active),30.7 µM (active) and 34.3 µM (active),48.6 µM (active) and 48.5 µM (active),49000 nM (active),,61.2 µM (active) and 54.4 µM (active),61.2 µM (active) and 61.1 µM (active),43.7 µM [inconclusive] (active) and inactive,61.2 µM (active) and 61.1 µM (active),27300 nM (active),,inactive,inactive,1940 nM (active),inactive,38.9 µM (active) and 48.9 µM (active),inactive,,,
O=[N+]([O-])c1ccccc1-c1ccccc1,inactive,inactive,inactive,inactive,,inactive,inactive,inactive,inactive,inactive,inactive,inactive,inactive,,inactive,,,,,
COc1ccc2[nH]cc(CCN(C(C)C)C(C)C)c2c1,,,,inactive,inactive,,,,,inactive,inactive,inactive,,,inactive,,,inactive,,
BrCC(Br)(Br)Br,,,,inactive,inactive,inactive,inactive,inactive,35.6 µM (active),inactive,inactive,inactive,inactive,inactive,inactive,inactive,inactive,inactive,inactive,inactive
Nc1ccccc1-c1ccccc1,inactive,inactive,inactive,inactive,inactive,inactive,inactive,inactive,,inactive,inactive,inactive,,,inactive,,,,,
ClC1=C(Cl)[C@]2(Cl)[C@H]3[C@H]([C@@H]4C=C[C@H]3C4)[C@@]1(Cl)C2(Cl)Cl,inactive,inactive,inactive,inactive,inactive,68.5 µM (active) and 61.1 µM (active),54500 nM (active),inactive,inactive,inactive,,inactive,inactive,inactive,inactive,,,,,
CC(=O)[O][Sn]([c]1ccccc1)([c]1ccccc1)[c]1ccccc1,122 nM (active),172 nM (active),172 nM (active),245 nM (active),,0.172 µM (active),,,,,,195 nM (active),,,3860 nM (active),,,,,
CO/N=C(\C(=O)OC)c1ccccc1CO/N=C(\C)c1cccc(C(F)(F)F)c1,344 nM (active),273 nM (active),273 nM (active),,5450 nM (active),34.4 µM (active),969 nM (active),,,61100 nM (active),inactive,,,,,,,,,
COCCC#N,inactive,inactive,inactive,inactive,inactive,inactive,inactive,,,inactive,inactive,inactive,,,inactive,,,,,
CC(Cc1ccc(O)cc1)NCC(O)c1cc(O)cc(O)c1 (stereo not given),inactive,inactive,inactive,inactive,,inactive,inactive,inactive,inactive,inactive,inactive,,inactive,,inactive,,,,,
Oc1ccc([C@H]2CNCc3c2ccc(O)c3O)cc1O,,,,inactive,inactive,,,inactive,inactive,inactive,inactive,,inactive,inactive,inactive,,,inactive,,
